Compounds with a hit are over-represented: about 2.1% of the library has one in this group of screens.
CF NFkB inh: inhibitors of cystic fibrosis induced NF-kB. KKLEB NF-kB-GFP reporter, PAF-induced, GFP fluorescence overnight. inhibition, % at 5 µM. 360,000 compounds, 0.86% hits. AID 588850;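 active = at least 50% inhibition at 5 µM, scaled per plate between neutral and stimulator controls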;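 note: PAF is a Pseudomonas aeruginosa culture filtrate used as stimulus; plate controls were PAF-stimulated DMSO wells for no effect and unstimulated DMSO wells for full effect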
EWS-Fli inh: blocks EWS/Fli oncoprotein-driven transcription. A673 NR0B1-luciferase reporter, viability-normalised. inhibition, % at 12.6 µM. 350,000 compounds, 0.67% hits. AID 651661;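 active = mean inhibition of at least 50% after viability correction, with every replicate also passing that limit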;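 note: firefly luciferase signal divided by Alamar Blue viability fluorescence both relative to DMSO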
KKLEB cytotox: counter-screen for CF NF-kB inhibitors: cytotoxicity | KKLEB CF airway cells viability, ATPlite luminescence, overnight; active compounds read low; cells stimulated with P. aeruginosa culture filtrate | activity change (cytotoxicity), % at 5 µM | 360,000 compounds, 0.36% hits;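 active = corrected activity change at or below -50% at 5 µM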
HIF-2a block: inhibitors of HIF-2a | 786-0 RCC cells HIF-2a reporter, luciferase luminescence, overnight | inhibition, % at 18.8 µM | 360,000 compounds, 0.72% hits;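 active = inhibition of the luminescence signal of 40% or more relative to plate controls, in a single-dose primary screen at 18.75 µM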
PAX8 reporter: inhibitors of PAX8 transcriptional activity in RMG-I cells; RMG-I TPO-luciferase reporter, SteadyGlo, 24 h; inhibition, % at 12.6 µM; 360,000 compounds, 1.2% hits;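 active = mean replicate inhibition at least 60% with every replicate also reaching 60%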;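 note: luciferase light reporting Pax8 driven TPO promoter activity; plate controls were median of neutral control wells for no effect and mitoxantrone controls for full effect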
DNA binder FP: binds DNA displacing acridine orange; shares compounds with EWS-Fli inh; salmon sperm DNA acridine orange fluorescence polarization; AC35, µM (top dose mostly 68 µM), inactives show at the highest dose activity change, negative = DNA binding; 640 compounds, 2% hits; AID 720586;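 active = fitted curve reaches a 35% signal fall AC35 below twice the sample's top valid tested dose, actives reach about 48 µM in these data; inactive = the rest, including activity in the rising direction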;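 note: lower polarization ratio signals compound binding to DNA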
The depositor's hits bear a star; ! = not confirmed by another sample.

For COCCN(C[C@@H]1N[C@@H](CO)[C@H]1c1ccc(-c2cccc(F)c2)cc1)C(C)=O the results were EWS-Fli inh 2 and PAX8 reporter 1.
`C=CCOC(=O)c1sc(NC(=O)c2ccc(OC)cc2)nc1C` gave CF NFkB inh 8, EWS-Fli inh 56*, KKLEB cytotox -3, HIF-2a block -156, PAX8 reporter 18 and DNA binder FP 2%.
For COc1ccccc1N1CCN(C(=O)c2cn(Cc3ccccc3)nc2-c2cccnc2)CC1 the results were CF NFkB inh 14, EWS-Fli inh -7, KKLEB cytotox 8, HIF-2a block 11 and PAX8 reporter 5.
`CN(C)C(=O)c1cccc(-c2ccccc2[C@@H]2[C@@H](C#N)N(C(=O)C3CCC3)[C@@H]2CO)c1` gave EWS-Fli inh -6.
CCCNC(=O)Nc1ccc2c(c1)C(=O)N(C)[C@@H]1CC[C@H](CC(=O)NC)O[C@H]1CO2 was read as EWS-Fli inh -5 and PAX8 reporter -7.
Screening CC(C)c1ccc(OCc2cccc(C(=O)N/N=C/c3cccnc3)c2)cc1 returned CF NFkB inh -37, EWS-Fli inh 80*, KKLEB cytotox -10, HIF-2a block 17, PAX8 reporter 30 and DNA binder FP -4%.
For O=C(C1CC1)N1C[C@@H]2N[C@H](C1)C2c1ccc(/C=C/c2ccccc2)cc1 (stereo not given in full) the results were EWS-Fli inh 53*!, PAX8 reporter -90 and DNA binder FP 5%.
For OCC1OC(n2cnc3c(NCc4ccco4)ncnc32)C(O)C1O (stereo not given) the results were CF NFkB inh 48, EWS-Fli inh 76*, KKLEB cytotox -22, HIF-2a block -87, PAX8 reporter 104* and DNA binder FP -13%.
For CCOc1cc(N2CCC(O)CC2)ccc1Nc1ncc2c(n1)N(C)c1ccccc1C(=O)N2C the results were EWS-Fli inh 55*, PAX8 reporter -72 and DNA binder FP 10%.
O=C(Nc1cccc(-c2cnc3ccccc3n2)c1)c1ccccc1 was read as CF NFkB inh -14, KKLEB cytotox -4 and HIF-2a block -41.
Screening COc1cccc(-c2cccc(-c3nc(C(=O)NCC(F)(F)F)cc4c3[C@H](CCO)N([S@@](=O)C(C)(C)C)C4)c2)c1 returned EWS-Fli inh 54*, PAX8 reporter 45 and DNA binder FP -9%.
`CC1(CCc2ccccc2)NC(=O)N(CC(=O)N2CC(=O)Nc3ccccc32)C1=O` (stereo not given) gave CF NFkB inh 13, EWS-Fli inh 62*, KKLEB cytotox -6, HIF-2a block 1, PAX8 reporter 7 and DNA binder FP -6%.
Cc1[nH]c2ccccc2c1CC#N was read as CF NFkB inh -12, EWS-Fli inh -2, KKLEB cytotox 1, HIF-2a block 21 and PAX8 reporter 6.
For C[C@H](CO)N1C[C@H](C)[C@H](CN(C)CC2CCCCC2)Oc2c(NC(=O)Nc3ccc(C(F)(F)F)cc3)cccc2C1=O the results were EWS-Fli inh -1.
Screening CO[C@H]1CN(C)C(=O)c2ccc(NC(=O)C3CC3)cc2OC[C@H](C)N(Cc2ccccc2)C[C@@H]1C returned EWS-Fli inh -2.
CC(=O)OCCN(C)c1cc(SC(C)C)c2nonc2c1[N+](=O)[O-] was read as CF NFkB inh 4, EWS-Fli inh 4, KKLEB cytotox 6, HIF-2a block 13 and PAX8 reporter 23.
`CCCN(C)C[C@H]1Oc2ncc(-c3ccccc3)cc2C(=O)N([C@@H](C)CO)C[C@H]1C` gave EWS-Fli inh 56*, PAX8 reporter -5 and DNA binder FP -10%.
Screening CCCCN(CCCNC(=O)c1ccc(CS(=O)(=O)c2c(Cl)cccc2Cl)o1)Cc1ccccc1 returned CF NFkB inh 7, KKLEB cytotox -2, HIF-2a block 11 and PAX8 reporter 12.
COc1ccc(-c2ccccc2[C@@H]2[C@@H](CO)N(C(=O)NC3CCCC3)[C@H]2C#N)cc1 was read as EWS-Fli inh -7 and PAX8 reporter 30.

Assay outcomes from PubChem.
